Rows were chosen to be rich in hits. Some 19% of all compounds tested hit in one or more screens of this group.
DT40 TDP1 no CPT: qHTS for Inhibitors of human tyrosyl-DNA phosphodiesterase 1 (TDP1): qHTS in cells in absence of CPT; Potency, µM (series often up to 46.2 µM), actives largely listed as inhibitors; 420,000 tested, 15% active; DT40 Tdp1-/- hTDP1 cells, no CPT, ATP luminescence, 48 h; also: nearly all actives have a fitted effect of over 55% in size
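Camptothecin absent (DMSO only). Human TDP1-complemented DT40 knockout cells, 400 cells/well, 37 °C for minimum 48 hr; ATP measured via CellTiter-Glo, 30 min dark incubation, luminescence.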
ELG1 repair inh: blocks ELG1-dependent DNA repair in HEK293T cells | HEK293T ELG1-luciferase reporter, luminescence, 16 h; DNA damage induced by 5-fluorouridine | Potency, µM (doses to about 46.1 µM), hits mostly inhibitors | 330,000 tested, 2.3% active; also: nearly all actives have a fitted effect of over 55% in size
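Overnight (16 hr) co-exposure of 2,000 cells/well to 5-fluorouridine and compound at 37 °C preceded detection. Luciferase was quantified via ONE-Glo luminescence; loss of signal denotes inhibition.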
IL-1B inflam inh: blocks inflammasome-driven IL-1 beta release; 360,000 tested, 4.7% active; activity change, % at 57.5 µM; THP-1 LPS/ATP IL-1B secretion, AlphaLISA, 16 h; hits give low values; in the data active = activity change below about -50%; inconclusive = mostly about -30% to -49%
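Secreted IL-1B measured by AlphaLISA bead assay after 16 h compound exposure of THP-1 cells; compounds (final up to 57.5 uM) added 1 h before LPS (250 ng/mL) and ATP (1.25 mM) stimulation; lower signal means less secretion.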
TDP1 block: TDP1 (human) enzyme inhibition; AID 485290; 350,000 tested, 0.28% active; Potency, µM (series often up to 130 µM), hits mostly inhibitors; recombinant TDP1, AlphaScreen DNA substrate cleavage; Q9NUW8; also: nearly all actives have a fitted effect of over 40% in size
Target sequence (Q9NUW8 whole entry, looked up): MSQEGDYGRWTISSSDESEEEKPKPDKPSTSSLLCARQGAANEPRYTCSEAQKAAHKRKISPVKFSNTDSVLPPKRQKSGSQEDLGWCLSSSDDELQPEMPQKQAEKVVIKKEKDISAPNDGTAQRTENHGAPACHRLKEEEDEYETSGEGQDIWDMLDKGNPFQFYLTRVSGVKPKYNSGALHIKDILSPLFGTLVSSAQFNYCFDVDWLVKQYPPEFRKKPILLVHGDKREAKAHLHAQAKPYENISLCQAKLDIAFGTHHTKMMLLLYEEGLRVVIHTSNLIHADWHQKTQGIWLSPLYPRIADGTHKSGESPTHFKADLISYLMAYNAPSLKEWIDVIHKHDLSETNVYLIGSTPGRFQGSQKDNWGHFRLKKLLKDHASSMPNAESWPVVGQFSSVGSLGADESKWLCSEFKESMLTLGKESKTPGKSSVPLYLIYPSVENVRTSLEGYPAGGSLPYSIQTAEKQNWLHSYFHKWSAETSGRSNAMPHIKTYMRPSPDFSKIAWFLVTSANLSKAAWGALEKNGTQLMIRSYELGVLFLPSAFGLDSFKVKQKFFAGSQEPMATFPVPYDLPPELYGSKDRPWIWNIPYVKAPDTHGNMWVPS
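Signal: AlphaScreen proximity between streptavidin donor and anti-FITC acceptor beads on intact substrate. Reaction: Tdp1 1 nM, substrate 15 nM final, 5 min RT after 15 min compound preincubation.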
TDP1 cell CPT: DT40-hTDP1 cell growth loss with CPT; AID 686979; 420,000 tested, 12% active; chicken DT40 Tdp1-/-;hTDP1 cells + 20 nM CPT, ATP luminescence, 48 h; Potency, µM (doses to about 46.2 µM), most hits filed as inhibitors; also: nearly all actives have a fitted effect of over 55% in size
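Chicken DT40 Tdp1-/- cells stably complemented with human TDP1 were seeded at 400 cells/well in medium containing 20 nM camptothecin, exposed to pin-transferred compounds, and grown at 37 °C for at least 48 hr. Viability was read as ATP luminescence.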
Giardia killer: kills Giardia lamblia; AID 540267; activity change, % at 7.66 µM, hits read low; 340,000 tested, 0.15% active; Giardia lamblia trophozoite viability; in the data active = activity change below about -80%; inconclusive = between about -30% and that limit;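 also: parasites exposed to compound for two days anaerobically before the ATP read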
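Viability, read as ATP luminescence: trophozoites at 100 cells/well, compound added, 48 hrs anaerobic at 37 deg C, then 15-30 min room-temperature development before reading.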
A number is an active result; . = inactive; ? = inconclusive; / = no result shown. Unless noted, calls follow the shape of the dose curve; as a rule, active = well fitted curve in the direction sought with a large enough effect; inconclusive = small, poorly fitted or top-dose-only effect, or another doubt; inactive = no such curve, though single readings can be large; an effect the other way counts as inactive or inconclusive.

SMILES	DT40 TDP1 no CPT	ELG1 repair inh	IL-1B inflam inh	TDP1 block	TDP1 cell CPT	Giardia killer
COc1ccccc1NC(=O)c1sc2nc3c(cc2c1N)CN(Cc1ccccc1)CC3	?	/	/	.	14.6µM	/
O=C(c1cccc(Oc2ccc([N+](=O)[O-])cc2Cl)c1)N1CCCCC1	.	23µM	.	.	.	.
COc1ccc(-n2c(=O)/c(=C\c3cccs3)s/c2=C(/C#N)C(=O)N2CCN(C)CC2)cc1	23.1µM	?	.	.	.	.
CN(C)c1ccc(-c2nc(NCCc3cnc[nH]3)c3ccccc3n2)cc1	?	/	/	/	13µM	/
O=C(Nc1ccccc1)NC1(C(=O)NCc2cccs2)CCCCC1	.	.	.	.	.	.
CCC(C(=O)N1CCN(Cc2ccc3c(c2)OCO3)CC1)n1c(=O)[nH]c2ccccc2c1=O (stereo not given)	.	.	.	.	.	.
CCCOc1ccc(C(=O)Nc2ccc(S(=O)(=O)N3C[C@@H]4C[C@@H](C3)c3cccc(=O)n3C4)cc2)cc1	13µM	.	.	.	?	.
O=C(NNC(=S)NC(=O)c1cccnc1)c1ccc(F)cc1	?	?	.	.	.	.
Cc1ccc(S(=O)(=O)N2CC(O)CC2C(=O)OCC(=O)c2ccccc2Cl)cc1C (stereo not given)	.	?	.	.	.	.
CC(C)C(=O)N1CCN(c2ccccc2NC(=S)NC(=O)c2ccco2)CC1	?	/	.	/	16.4µM	.
Cc1ccc(S(=O)(=O)N(Cc2ccc(C(F)(F)F)cc2)C(=O)N2CCN(C)CC2)cc1	.	.	.	.	.	.
CCCn1cc(S(=O)(=O)c2ccc(OC)cc2)c(=O)c2cc(OC)ccc21	.	.	.	.	.	.
Fc1ccc(-c2cc(-c3ccccc3)nc(-n3cccn3)n2)cc1	?	?	/	.	?	.
c1ccc(-c2csc(Nc3ccc4c(c3)OCCO4)n2)cc1	?	/	.	.	14.6µM	.
CCCOc1ccc(N2C(=O)CC(SC(=NC)Nc3ccc(F)cc3)C2=O)cc1 (stereo not given)	?	.	.	.	.	.
